Bioassay records (PubChem BioAssay)
N-glyco inh: N-linked glycosylation inhibition; D54 ERlucT glycosylation luciferase reporter, 24 h; percent of 100 nM tunicamycin response; reporter increase, % at 12.5 µM; 360,000 compounds, 0.23% hits;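 active = mean luciferase reporter signal, scaled so untreated is 0 and the glycosylation-blocking control 100, at or above a set limit in every replicate; inconclusive = mean reaches the limit but not every replicate does; inactive = mean below the limit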;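 also: luciferase carries N-glycosylation sites so blocking glycosylation raises the light; 0% = median of neutral control wells and 100% = median of 100 nM tunicamycin wells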
PfHsp90 set2: inhibits growth of yeast expressing Plasmodium falciparum Hsp90; AID 504621; inhibition, % at 9.4 µM; 310,000 compounds, 0.32% hits; S. cerevisiae expressing PfHsp90, BacTiter-Glo ATP, 48 h; yeast lacking PDR1 and PDR3 efflux regulators;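 active = every replicate shows inhibition above about 80%, whatever the replicate mean, limit read from the data; inconclusive = mean inhibition reaches the set limit but some replicate falls short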;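 also: 0% = DMSO neutral controls and 100% = 20 µM radicicol positive controls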
NSD2 HMT inh: blocks human histone methyltransferase NSD2. NSD2 peptide methylation, AlphaScreen, 120 min. inhibition, % at 12.5 µM. 310,000 compounds, 0.54% hits; in the data active = inhibition above about 50%
Target sequence (O96028 whole entry, looked up): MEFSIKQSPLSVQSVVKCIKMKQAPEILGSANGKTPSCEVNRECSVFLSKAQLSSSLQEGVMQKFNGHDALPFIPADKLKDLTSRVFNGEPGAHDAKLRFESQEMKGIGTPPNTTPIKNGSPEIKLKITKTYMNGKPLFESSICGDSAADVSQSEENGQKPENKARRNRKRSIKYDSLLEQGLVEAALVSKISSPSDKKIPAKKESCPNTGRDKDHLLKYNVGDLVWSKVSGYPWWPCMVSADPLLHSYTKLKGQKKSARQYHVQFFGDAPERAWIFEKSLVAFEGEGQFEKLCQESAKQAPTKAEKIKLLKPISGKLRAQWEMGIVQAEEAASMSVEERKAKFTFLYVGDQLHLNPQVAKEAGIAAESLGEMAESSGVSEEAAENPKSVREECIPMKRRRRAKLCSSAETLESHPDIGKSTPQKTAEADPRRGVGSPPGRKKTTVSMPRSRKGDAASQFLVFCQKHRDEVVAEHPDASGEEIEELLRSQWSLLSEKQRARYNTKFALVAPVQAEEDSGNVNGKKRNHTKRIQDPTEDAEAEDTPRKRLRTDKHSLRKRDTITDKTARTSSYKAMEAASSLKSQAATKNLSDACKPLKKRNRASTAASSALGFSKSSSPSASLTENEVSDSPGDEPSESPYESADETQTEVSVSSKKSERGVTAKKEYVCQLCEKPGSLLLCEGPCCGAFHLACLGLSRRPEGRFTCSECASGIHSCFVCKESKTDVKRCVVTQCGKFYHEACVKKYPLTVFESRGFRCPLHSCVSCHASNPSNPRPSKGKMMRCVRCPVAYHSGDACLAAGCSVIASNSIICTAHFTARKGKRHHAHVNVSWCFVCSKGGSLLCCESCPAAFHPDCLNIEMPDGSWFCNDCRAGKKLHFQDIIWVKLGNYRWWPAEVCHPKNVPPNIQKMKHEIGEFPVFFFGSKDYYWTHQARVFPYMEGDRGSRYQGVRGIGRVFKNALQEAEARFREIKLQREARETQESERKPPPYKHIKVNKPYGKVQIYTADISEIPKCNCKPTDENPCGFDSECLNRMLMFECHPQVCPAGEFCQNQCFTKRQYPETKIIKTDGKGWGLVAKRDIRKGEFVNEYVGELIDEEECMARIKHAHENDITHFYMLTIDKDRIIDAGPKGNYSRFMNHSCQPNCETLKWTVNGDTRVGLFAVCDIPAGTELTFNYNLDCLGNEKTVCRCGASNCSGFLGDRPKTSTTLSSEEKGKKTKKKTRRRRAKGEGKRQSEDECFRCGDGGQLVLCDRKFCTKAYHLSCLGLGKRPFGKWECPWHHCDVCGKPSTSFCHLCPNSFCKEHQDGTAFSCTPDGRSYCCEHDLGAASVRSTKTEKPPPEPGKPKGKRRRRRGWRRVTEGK
Wnt act: activators of Wnt/beta-catenin signaling; Wnt/beta-catenin reporter cell assay, activator, plate reader; activation, % at 9.35 µM; 300,000 compounds, 1.2% hits; AID 743398; in the data active = activation above about 30%, passing the limit was not always enough; inconclusive = no clear call, values can overlap the other calls;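 also: 0% = neutral control wells and 100% = positive control wells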
TRPM1 prom inh: reduces MITF-dependent TRPM1 promoter luciferase signal; SK-MEL-5 TRPM1 promoter luciferase, 24 h; 330,000 compounds, 0.83% hits; inhibition, % at 12.5 µM; AID 488899;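 active = mean inhibition across replicates of 60% or more, whatever share of single replicates reaches that level; inconclusive = some that reach 60%, reason not given; inactive = mean inhibition across replicates below 60%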
MITF TRPM1 HTS: MITF TRPM1 promoter activation in melanoma cells; 300,000 compounds, 0.75% hits; activation, % at 12.5 µM; SK-MEL-5 TRPM1-promoter luciferase, 24 h; % of positive control, neutral wells = 0;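 active = mean activation of at least 80% with every replicate also reaching 80%; inconclusive = mean reaches 80% but some replicate falls short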;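 also: 0% = neutral control wells and 100% = parthenolide positive control wells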
The depositor's hits bear a star; ? = inconclusive; · = no result shown. Hits are enriched below; roughly 2.9% of the tested compounds scored in any of these assays.

SMILES | N-glyco inh | PfHsp90 set2 | NSD2 HMT inh | Wnt act | TRPM1 prom inh | MITF TRPM1 HTS
O=C(Nc1ccccc1)C(Cl)C(=O)c1ccccc1 (stereo not given) | 3.8 | 106.4* | 4.8 | -1.6 | -47.9 | ·
CCOc1ccc2c(c1)C(C)=CC(C)(C)N2C(=O)Nc1ccccc1F | 3.6 | -4.7 | 65.4* | · | 8.5 | -9.1
O=C1c2ccc3c4c(ccc(c24)C(=O)N1c1cccc(O)c1)CC3 | 2.4 | -21.0 | -7.6 | 0.1 | -0.6 | 1.5
O=C(/C=C\Nc1ccc2c(c1)OCO2)c1ccccn1 | -19.3 | 6.1 | -0.2 | · | 75.3* | -75.2
N#Cc1c2ccc([N+](=O)[O-])cc2[n+]([O-])n1-c1ccccc1 | -9.3 | 91.3* | -1.3 | 12.7 | 89.9* | -89.5
CCCCN(CC)S(=O)(=O)c1ccc(C(=O)N=c2sc3cc(NC(C)=O)ccc3n2C)cc1 | 1.4 | -6.4 | -2.6 | -8.0 | 8.4 | -8.6
COc1ccc(OC)c(NC(=O)CCNC(=O)N2CC(=O)Nc3ccccc32)c1 | 6.0 | · | -5.5 | -2.1 | · | ·
COc1ncccc1-c1nnn(-c2ccccc2)n1 | -12.8 | 12.0 | · | 53.3* | · | ·
CC1(C(=O)NS(=O)(=O)c2ccc(C#N)cc2)CCN1C(=O)c1cccc(F)c1 (stereo not given) | 0.3 | · | · | 49.1* | · | ·
CC1(C(=O)NC(=S)N(Cc2ccccc2)c2ccccn2)CC1(Cl)Cl (stereo not given) | 2.7 | -10.3 | -1.5 | 4.8 | -8.9 | 7.1
Cc1ccc2nc(-c3ccc(NS(=O)(=O)c4c(C)n(C)c(=O)n(C)c4=O)cc3)sc2c1 | -8.8 | -5.4 | 2.1 | 47.8* | -71.1 | ?
Cc1c(C(=O)NC(C)c2ccccn2)oc2c(Cl)cccc12 (stereo not given) | 1.0 | · | -1.4 | 1.6 | 29.3 | -26.8
Nc1ccc(C(=O)O)cc1[N+](=O)[O-] | 0.0 | 3.3 | · | 4.6 | 12.2 | -12.7
Cc1cccc2nc(-c3ccco3)c(Nc3ccccc3)n12 | -5.0 | -53.7 | 1.1 | 8.0 | 4.0 | -0.7
COc1cccc(NC(=O)c2oc3ccccc3c2NC(C)=O)c1 | -1.2 | 5.9 | -0.1 | 14.1 | -51.3 | 68.2
Cc1cc(NCCc2c[nH]c3ccccc23)ccc1Nc1cccnc1 | · | · | · | -2.6 | · | ·
COc1cc(C=C2C(=O)c3ccccc3C2=O)ccc1OCC(=O)N1CCOCC1 | · | · | 4.4 | · | · | ·
Cc1cccc(C(=O)c2c(N)sc3c2CCCC3)c1 | -2.9 | 1.0 | 1.8 | 37.5* | -19.4 | 17.9
Cc1onc(C(=O)Nc2sc3c(c2C#N)CCCC3)c1[N+](=O)[O-] | 0.8 | -1.3 | 1.4 | 34.9* | -6.5 | 0.6
Cn1nnnc1Sc1ncnc2scc(-c3ccc(F)cc3)c12 | -14.2 | 10.1 | 0.5 | · | 82.6* | -84.8
O=C(Nc1ccc(CN2CCOCC2)cc1)c1cc2ccccc2o1 | -12.2 | 11.7 | 0.2 | · | -96.9 | 105.4*
Cc1cccc(OCCNc2ccc(C(F)(F)F)cc2[N+](=O)[O-])c1 | 1.7 | -8.3 | -1.5 | · | -88.6 | 90.3*
O=C(Cc1ccccc1)NNc1c2ccccc2nc2ccccc12 | 0.3 | -9.3 | 2.3 | -1.7 | 13.8 | -11.5
COc1ccc(Nc2cnn(-c3nc4ccccc4s3)c(=O)c2Cl)cc1 | 17.1 | 95.8* | -1.3 | -10.9 | -33.3 | 31.8
c1ccc(OCCSc2nc3ccccc3[nH]2)cc1 | -0.1 | -16.6 | -5.8 | · | -86.1 | 87.6*
SMILES | N-glyco inh | PfHsp90 set2 | NSD2 HMT inh | Wnt act | TRPM1 prom inh | MITF TRPM1 HTS
COc1cc(C(=O)NN=C2c3ccccc3-c3ccccc32)cc(OC)c1OC | · | · | -1.5 | -2.9 | · | ·
O=C(Cc1cn(Cc2ccccc2)c2ccccc12)Nc1ccc(Nc2cccnc2)cc1 | · | · | · | 2.3 | · | ·
CCOc1ccc(NCc2cccn2-c2nnc(N3CCC(C(=O)NCCCN4CC(C)CC(C)C4)CC3)s2)cc1 (stereo not given) | 0.1 | 4.3 | 44.5 | 1.8 | 90.3* | -89.8
Cc1csc(NC(=O)c2cc(C)on2)n1 | -7.2 | -21.8 | 4.6 | 39.9* | -51.7 | 55.1
O=C(NCc1ccco1)c1cccc(-c2cncc3nccn23)c1 | -0.2 | · | 33.4 | -0.8 | · | ·
O=C(Nc1ccc(S(=O)(=O)NC2=NCCCCC2)cc1)c1ccc([N+](=O)[O-])s1 | -11.4 | 0.5 | 6.3 | 0.3 | 89.0* | -88.6
O=C(Nc1c2ccccc2nc2ccccc12)C(Cl)(Cl)Cl | 93.0* | -18.5 | · | · | 11.2 | -12.0
CC1(C)CC(=O)C2=C(C1)Oc1nc3ccccc3cc1C2C(C#N)C#N (stereo not given) | 2.6 | · | 4.4 | · | 80.5* | -80.8
CN(C)/N=C/c1ccc(Sc2ccc([N+](=O)[O-])cc2[N+](=O)[O-])o1 | 26.7* | 15.5 | 8.6 | 15.7 | 3.5 | -3.0
COc1cccc(/C=C2/CCC(CN(C)C)C2=O)c1 (stereo not given) | -7.3 | 146.1* | 10.1 | -7.5 | 97.5* | -95.4
COc1ccc(-c2cn3cc(C(=O)NN)ccc3n2)cc1 | 2.5 | 0.1 | 30.6 | 11.6 | -40.5 | 40.2
Cc1ccc(S(=O)(=O)NC(C)(C)C)cc1C(=O)OCC(=O)N1CCCC1=O | 3.0 | · | -1.1 | 2.1 | 3.9 | 2.0
O=C(Cn1nnc(-c2ccncc2)n1)Nc1ccc(F)cc1F | · | · | -5.3 | · | · | ·
CC(=O)Nc1ccc2nc(NC(=O)c3cccs3)sc2c1 | -10.0 | 37.0 | -1.9 | 0.2 | -35.1 | 36.3
COc1ccc(Oc2nnc(C)c3ccccc23)cc1 | -2.4 | 7.6 | 1.1 | 41.6* | -83.9 | 88.8*
Cc1cc(Cl)c2oc(C(=O)NCCC3CCCCO3)c(C)c2c1 (stereo not given) | 3.6 | 3.9 | -6.0 | 24.7 | -93.4 | 95.3*
Cn1nnnc1Sc1ncnc2scc(-c3ccccc3)c12 | -9.5 | -13.2 | · | -13.4 | 36.1 | -34.9
Cc1ccc(-c2cc(N)n(-c3ccccc3)n2)cc1 | -4.4 | -1.9 | 15.6 | · | -81.8 | 92.8*
Nc1nc2ncccc2cc1C(=O)NC1CC1 | · | · | · | -1.7 | · | ·
CC(=O)Nc1ccc(NC(=O)c2ccco2)cc1 | 0.6 | 11.3 | 5.6 | · | -35.7 | 30.0
O=C1c2ccc3c4c(ccc(c24)C(=O)N1c1cccc(O)c1)C(=O)N(c1cccc(O)c1)C3=O | -1.6 | -3.4 | 1.6 | -10.4 | 99.9* | -99.4
Cc1ccc(NS(=O)(=O)c2ccc(N3CCN(c4ccc(O)cc4)CC3)c([N+](=O)[O-])c2)c(C)c1 | -4.5 | 96.1* | -0.7 | -0.2 | 10.5 | -8.9
COCc1ccc(O)c2ncccc12 | -0.9 | -31.2 | -2.6 | -2.7 | 24.6 | -22.4
O=C(COC(=O)c1ccccc1)NC12CC3CC(CC(C3)C1)C2 | 2.3 | -24.6 | 0.3 | -2.2 | -1.7 | 5.7
CN1CCc2c(sc(NC(=O)c3ccc4ccccc4c3)c2C(N)=O)C1 | -11.8 | · | -0.8 | · | -111.3 | 120.8*
COc1ccccc1C(=O)NC1=NCCS1 | · | · | 0.9 | · | · | ·
